Data from PubChem BioAssay (NCI).
About 79,000 compounds went through this panel and 15% of them were active in at least one assay; those are over-represented in the sample as a whole. Unmarked numbers belong to inactive results. The source made the active and inactive calls. Rule as the data show it: active = growth inhibition above about 70%; inactive = the rest. Where a SMILES comes first, the peptide text is derived from it. [ ]: non-standard residue; d: D form. The star is where a group is joined. ξ: configuration not given here. Ac5c = NC1(C(=O)O)CCCC1; Cbz = O=C(OCc1ccccc1)*; Boc = CC(C)(C)OC(=O)*; ξM = CSCCC(N)C(=O)O; tBu = CC(C)(C)*

How the values were obtained:
[1] = NCI Yeast Anticancer Drug Screen. Data for the rad50 strain (AID 155);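 also: 0% = growth of vehicle-only cultures of the same strain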; conditions: S. cerevisiae rad50 strain growth inhibition; at 50.0 µM; hits give high values
Procedure, shortened: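 Growth of the mutant yeast was measured after compound exposure and referenced to vehicle-treated cultures.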

[2] = NCI Yeast Anticancer Drug Screen. Data for the mec2-1 strain (AID 157); conditions: S. cerevisiae mec2-1 strain, at 50.0 µM, hits give high values
Procedure, shortened: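 Vehicle-treated cultures served as reference for growth inhibition of compound-exposed mec2-1 yeast.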

[3] = NCI Yeast Anticancer Drug Screen. Data for the sgs1 mgt1 strain (AID 161);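 also: 0% = growth of cultures given vehicle only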; conditions: S. cerevisiae sgs1 mgt1 strain, at 50.0 µM, hits give high values
Procedure, shortened: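 Genetically altered yeast, compound exposure, growth inhibition relative to vehicle.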

[4] = NCI Yeast Anticancer Drug Screen. Data for the cln2 rad14 strain (AID 165);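 also: 0% = growth equal to vehicle treated cultures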; conditions: S. cerevisiae cln2 rad14 strain, at 50.0 µM, hits give high values
Procedure, shortened: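 Each compound was tested on cln2 rad14 yeast. Inhibition of growth was calculated against vehicle-exposed controls.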

[5] = NCI Yeast Anticancer Drug Screen. Data for the bub3 strain (AID 167); conditions: S. cerevisiae bub3 mutant strain, at 50.0 µM, hits give high values
Procedure, shortened: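 Whole-cell yeast assay. The mutant strain was incubated with compounds, and growth inhibition was determined by comparison with vehicle-treated cells.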

[6] = NCI Yeast Anticancer Drug Screen. Data for the mlh1 rad18 strain (AID 175); conditions: S. cerevisiae mlh1 rad18 strain growth inhibition; at 50.0 µM; hits give high values
Procedure, shortened: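 Vehicle-treated cultures served as the reference for growth inhibition in a yeast strain carrying DNA damage repair alterations exposed to each compound.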

| Compound | growth inhibition [1] | growth inhibition [2] | growth inhibition [3] | growth inhibition [4] | growth inhibition [5] | growth inhibition [6] |
| --- | --- | --- | --- | --- | --- | --- |
| COc1ccc(NC(=O)c2cc3ccccc3cc2OC(=O)NC(C)(C)C)cc1 | -12.5% | -13.3% | -7.15% | 2.5% | -0.15% | -32.8% |
| O=C(O)CCNc1ncnc2nc[nH]c12 | -65.5% | -13.2% | -33.5% | -34.6% | 24.4% | -19.9% |
| COC(=O)C1(NC(=O)C(Cc2ccccc2)NC(=O)C(NC(=O)C(CCCCNC(=O)OC(C)(C)C)NC(=O)C(Cc2c[nH]c3ccccc23)NC(=O)C(Cc2ccccc2)NC(=O)OCc2ccccc2)C(C)OC(C)(C)C)CCCC1 (stereo not given) (Cbz-FWK(Boc)T(tBu)F[Ac5c]-OMe; configuration not given here) | -11.9% | -1.85% | -26.6% | 6.9% | -11.4% | -12.7% |
| CC1OC(OC2C(OC3C[C@@]4(C)C(C[C@H](O)[C@H]5[C@H](C6(C)CCC(C(C)(C)O)O6)CCC54C)[C@]4(C)CC[C@@H](O)C(C)(C)C34)OC(CO)C(O)C2O)C(O)C(O)C1O (stereo not given in full) (tested in a mixture with another compound) | -7.6% | -20.1% | -3.45% | -26.7% | -8.5% | -72.5% |
| CC(=O)OCC1OC(Oc2cccc(C=C(C(C)=O)C(C)=O)c2)C(OC(C)=O)C(OC(C)=O)C1OC(C)=O (stereo not given) | 9.25% | 3.25% | 6.65% | 5.3% | 0.65% | 30.7% |
| COc1ccc2c(c1O)-c1c(OC)c(OC)cc3c1[C@H](C2)[N+](C)(C)CC3 | -9% | -12.2% | 11.2% | 1.65% | -1.1% | -53.4% |
| O=S(=O)(CC1=NC2C=CC=CC2N=C1)NCc1ccccc1 (stereo not given) | 7.3% | -18.9% | 12.8% | 30.3% | 25.6% | -11.8% |
| O=C(CNC(=O)C(CO)NC(=O)OCc1ccccc1)OCc1ccccc1 (stereo not given) | 12.4% | 3% | 9.35% | 4.1% | -0.1% | 4.35% |
| CC(=O)Nc1ccc(Cc2ccc3[nH]c(=O)cc(C)c3c2)cc1 | -16.3% | 18.6% | 15.8% | 5.35% | -30.1% | 12.9% |
| CCOC(=O)C(C)NC(=O)C(C)NC(=O)C(C)NC(=O)C(C)NC(=O)C(C)NC(=O)C(C)NC(=O)C(C)NC(=O)OCc1ccccc1 (stereo not given) (Cbz-AAAAAAA-OEt; configuration not given here) | -16.2% | -23.4% | -21.4% | 16.6% | 5.4% | -8.45% |
| O=C(O)c1ccc(C(=O)c2ccc(C(=O)c3ccc(C(=O)O)cc3)cc2)cc1 | -9.1% | -18.4% | 3.65% | -52% | -13% | -14.8% |
| C=C1[C@H](OCC(C)C)[C@@H](OCC(C)C)[C@@H](O)C(C)(C)/C=C/[C@H](C)C(=O)[C@@]2(O)C[C@H](C)[C@H](O)[C@@H]2[C@H]1OCC(C)C | -37.9% | -45% | -9.85% | -36.3% | -12.8% | -68.8% |
| CC(=O)C1C(=O)C(=O)N(c2ccccc2C(C)C)C1=O (stereo not given) | 19% | 6.55% | 11.9% | 21.4% | 11.9% | 29.5% |
| CCOC(=O)c1c(N)sc2c1C(C(=O)OCC)CCCC2 (stereo not given) | -11.1% | 7.5% | 27.3% | -16.2% | 37.5% | 38.2% |
| C=CCC(C(=O)O)c1ccccc1 (stereo not given) | -11.2% | -12.2% | -5.2% | -29.9% | -14.6% | 1.75% |
| CC1(C)CC(C)(Br)C(Br)C(=O)C1C(O)(C(F)(F)F)C(F)(F)F (stereo not given) | 99.5% (active) | 99.8% (active) | 99.8% (active) | 99.2% (active) | 99.6% (active) | 99.8% (active) |
| Cc1nnnn1C12CC3CC(CC(C3)C1)C2 | 11.7% | 5.7% | -5.75% | -14.3% | -15.7% | 15.1% |
| COC(=O)Nc1nc2c(OC)c(OC)c(OC)cc2[nH]1 | -5.15% | -6.75% | -3.95% | -17.9% | -18.6% | -17.1% |
| CC1(C)OC(COCCOCCCCCO)C(COCCOCCCCCO)O1 (stereo not given) | 7.1% | 3.75% | 6.2% | 17.9% | -3.05% | 6.7% |
| CCCCCOc1ccc2ccccc2c1 | -23.5% | -27.8% | -18.6% | -20.9% | 10.2% | 7.15% |

| Compound | growth inhibition [1] | growth inhibition [2] | growth inhibition [3] | growth inhibition [4] | growth inhibition [5] | growth inhibition [6] |
| --- | --- | --- | --- | --- | --- | --- |
| COC(=O)C1=C(O)/C(=C\c2ccccc2)NC1=O | 9.35% | -11.3% | -12.9% | -40.4% | -17.8% | -5.7% |
| O=C1CS/C(=N/C(=O)Nc2ccc(Cl)cc2)N1 | -1.9% | 32.5% | 16.1% | -9.55% | -6.95% | 14.5% |
| CC1CN(CCO)C(C)(C)C1 (stereo not given) | 4.6% | 17.8% | -6.3% | -12.8% | -9.2% | -17% |
| CCn1c(=O)c2c3ccc(O)cc3[nH]c2c2ccc(O)cc21 | -63.7% | -74.6% | -4.8% | -14.6% | -23.8% | -43.5% |
| Cc1cnc2ccccc2c1 | -12.2% | -2.15% | -5.45% | 4.35% | 0.45% | 2.8% |
| CSCCC(NC(=O)CNC(=O)CNC(=O)OCc1ccccc1)C(=O)O (stereo not drawn) (Cbz-Gly-Gly-[ξM]-OH) | 96.5% (active) | 98.7% (active) | 92.5% (active) | 98.4% (active) | 99% (active) | 96.7% (active) |
| CCOC(=O)C(C)OC(=O)C(C)OC(C)=O (stereo not given) | 4.7% | 23.8% | 17.1% | 9.4% | 1.5% | -7.7% |
| O=C1CCCC2=C1CC1=C(CCCC1=O)N2c1cccc2ccccc12 | 7.7% | -16% | 12.7% | 9.85% | 21.8% | 28.1% |
| O=C(OCC(F)(F)C(F)(F)C(F)(F)C(F)(F)C(F)(F)C(F)F)OCC(F)(F)C(F)(F)C(F)(F)C(F)(F)C(F)(F)C(F)F | 0.1% | 9.05% | -5.45% | -3.65% | -0.6% | 0.95% |
| CC1(c2cccc3ccccc23)OC(=O)c2cccc(F)c21 (stereo not given) | -10.9% | -7.1% | -16.1% | 23.4% | 7.6% | 0.55% |
| CC(O)COc1ccc(OCc2ccccc2)cc1 (stereo not given) | 26.6% | 34.6% | 49.9% | 10.2% | 46.5% | 33.9% |
| Cc1ccc(C(C)C)cc1OC(=O)NC1CCCCC1 | -4% | 9.3% | 9.9% | -13.2% | -23.4% | -0.6% |
| O=C(c1cccc(C(F)(F)F)c1)c1ccccc1Cc1ccccc1 | 3.85% | 13.9% | 12.2% | -28.1% | 14.2% | 42% |
| O=[N+]([O-])c1cc(F)cc(F)c1Nc1ccccc1 | 2.85% | -11.4% | 2.2% | 3.1% | 0.5% | 17.6% |
| CNc1nc2c(C)ccc3nc(N(C)C)nc-3c2n1C | 0.6% | -22.2% | 4.4% | 16.4% | 20.1% | 14.8% |
| N#Cc1c(O)c(C=O)c(=O)n2c1[nH]c1ccccc12 | -30.6% | -45.5% | -21.7% | -8.15% | 4.05% | -0.05% |
| CCCCC1SCC(=O)N1c1nncs1 (stereo not given) | 6.35% | 24% | 5.4% | -3.8% | 16.7% | -3.2% |
| Cc1cc(S(=O)(=O)Nc2nnc3c4ccccc4cnn23)c(S)cc1Cl | -38% | -24.4% | -21% | 2.7% | -15.8% | -31.6% |
| CCN(CCO)CC(O)Cn1cnc2c(N)ncnc21 (stereo not given) | 2.35% | -13.6% | -18.1% | 26.6% | -17.3% | 23.4% |
| COc1ccc(N)cc1CO | 8.85% | -9.85% | -15.3% | -17.1% | -12.3% | 12.7% |
